Laboratory results from PubChem BioAssay (NCI).
Where “and” joins values, the source holds several entries; their conditions need not be identical. Equal values may be shown once. This is part of a sample that, as a whole, favours compounds with a hit. Of some 83,000 tested, about 20% had one in any assay.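 Step 1: grow cells in 96-well plates. Step 2: add test compound at a single concentration. Step 3: incubate 48 h. Step 4: record percent growth.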 Where a structure was tested more than once in an assay, its records may differ in their call. Calls of active or inactive are those of the source.

System: COLO 205 colon
Assay: NCI-60 one-dose screen, 48 h (100 = growth as untreated, 0 = no growth, -100 = all killed)
Settings: 10 µM
Method: Cells are grown in 96 well plates and exposed to the test compound for 48 hours. Compounds are tested at a single concentration, which is 10^-5 M for most compounds. The reported endpoint is percent growth (GI% or GIPRCNT), where numbers from 0 - 100% represent growth inhibition, and numbers from -100% - 0 represent cell death. For example, a value of 40 represents 60% growth inhibition. A value of 0 means no net growth occurred over the course of the experiment. A value of -40 indicates 40% of cells at the beginning of the experiment died by the end of the experiment. A value of -100 means all cells are dead at the end of the experiment.
NCI-60 Human Tumor Cell Lines Screen was performed using the standard one-dose NCI protocol, which is described in more detail at https://dtp.cancer.gov/discovery_development/nci-60/default.htm.
Compounds with GIPRCNT values below 10 were considered active. Activity score was based on GIPRCNT using the following formula: […]
Score is 0 for GIPRCNT values of 100 or above, 50 for GIPRCNT values of 0, and 100 for GIPRCNT values of -100.

SMILES	growth
CC1=C(CCC=NNC(N)=O)C2=C(C)C3(CC3)[C@@](C)(O)C(=O)C2=C1	-86.4% (active)
CCC(C)[C@H]1C(=O)O[C@H](C(C)C)C(=O)N(C)[C@@H](C(C)C)C(=O)O[C@H](C(C)C)C(=O)N(C)[C@@H](C(C)C)C(=O)O[C@H](C(C)C)C(=O)N1C (stereo not given in full)	-74.7% (active)
C=C1[C@@H](C)C2[C@H](Cc3ccccc3)NC(=O)[C@]23[C@H](OC(C)=O)/C=C/[C@@](C)(O)C(=O)[C@@H](C)C/C=C/[C@H]3[C@@H]1O (stereo not given in full)	35% (inactive)
CC(=O)O[C@@H]1[C@@H]2O[C@H]2[C@@](C)(O)C(=O)[C@@H](C)C/C=C/[C@H]2[C@@H]3O[C@]3(C)[C@@H](C)C3[C@H](Cc4ccccc4)NC(=O)[C@@]312 (stereo not given in full)	38.8% (inactive)
CCCCCCCCCC(=O)N[C@@](C)(CC)C(=O)N1CCC[C@H]1C(=O)N[C@@H](CC(C)C)C(=O)N[C@@](C)(CC)C(=O)N[C@@H](CCC(N)=O)C(=O)N[C@H](CCC(N)=O)C(=O)NC(C)(C)C(=O)NC(C)(C)C(=O)N[C@@H](CCC(N)=O)C(=O)N[C@H](CC(C)C)C(=O)N[C@H](CO)CC(C)C	-63.2% (active) and -52.1% (active)
COc1cc2c(cc1OC)[C@@H]1N(CC2)C(=O)c2ccccc2[C@@]1(C)C(=O)O	115% (inactive)
COC(=O)[C@H]1[C@@H](O)[C@@]2(O)c3c(OC)cc(OC)cc3O[C@@]2(c2ccc(OC)cc2)[C@@H]1c1ccccc1	-71% (active)
COc1cc(OC)c(S(=O)(=O)N(CCCl)CCCl)cc1C(=O)/C=C/c1ccc(Cl)cc1	101% (inactive)
C[C@@H]1CCC/C=C/[C@H]2C[C@@H](O)C[C@@H]2[C@@H](O)/C=C/C(=O)O1	-84.3% (active)
C[C@@H]1C[C@H]2C(=O)O[C@@H](C)C(NC(=O)[C@H](Cc3cc(F)cc(F)c3)NC(=O)Nc3ccc(OS(=O)(=O)F)cc3)C(=O)N3CCC[C@H]3C(=O)N3CCO[C@H](C)[C@H]3C(=O)N[C@@H](CO)C(=O)N2C1 (stereo not given in full)	-19.1% (active)
CC1=C2C(=C[C@@](C)(COC(=O)c3ccc(S(=O)(=O)F)cc3)[C@@H]2O)C(=O)[C@](C)(O)C12CC2	-58.5% (active)
CN1C(=O)[C@]23SSC1(C)C(=O)N2[C@H]1Nc2ccccc2C1([C@@]12c4ccccc4N[C@@H]1N1C(=O)C4(C)SS[C@]1(C(=O)N4C)[C@H]2O)[C@@H]3O (stereo not given in full)	-88.9% (active)
CC1=C(CN(O)C(N)=O)C2=C(C)C3(CC3)[C@](C)(O)C(=O)C2=C1	-11.9% (active)
COc1cc2c(O[C@@H]3OC[C@H](OC(C)=O)[C@H](OC(C)=O)[C@H]3O)c3c(c(-c4ccc5c(c4)OCO5)c2cc1OC)C(=O)OC3	5.65% (active)
C/C=C/CC(C)C(O)[C@H](NC(=O)[C@@H]1CCCN1C(=O)C(C)(C)NC(=O)CCCCCCCCC)C(=O)N[C@@](C)(CC)C(=O)N[C@@H](CCC(N)=O)C(=O)N[C@H](CCC(N)=O)C(=O)NC(C)(C)C(=O)N[C@@](C)(CC)C(=O)N[C@@H](CCC(N)=O)C(=O)N[C@H](CC(C)C)C(=O)N[C@H](CO)CC(C)C (stereo not given in full)	104% (inactive) and -60.2% (active)
NC1CCc2cc(O)c(O)cc2C1 (stereo not given)	80.7% (inactive)
COc1cc2c(O[C@@H]3OC[C@H](O)[C@H](O)[C@H]3O)c3c(c(-c4ccc5c(c4)OCO5)c2cc1OC)C(=O)OC3	11.6% (inactive)
N#Cc1nc(-c2ccccc2)oc1N1CCC(S(=O)(=O)F)CC1	114% (inactive)
CC1=C[C@H]2O[C@@H]3C[C@@H](O)[C@](C)([C@@]2(C)CC1)[C@@]31CO1	3.33% (active)
Cc1ccc(CNc2nc3ccc(OC/C(=C/F)CN)cc3o2)cn1	111% (inactive)

SMILES	growth
N#Cc1c(-n2c(Br)c(Br)c3cc(Br)ccc32)[nH]c2c(Br)cc(Br)cc12	-89.6% (active)
CC1=C2C(=C[C@@](C)(COS(C)(=O)=O)[C@@H]2O)C(=O)[C@](C)(O)C12CC2	-33.7% (active)
COC1[C@@H]2C[C@H]3C(C)(C)O[C@@](C/C=C(/C)C(=O)O)(C2=O)[C@]32Oc3c(CC=C(C)C)c4c(c(O)c3C(=O)[C@H]12)C=CC(C)(C)O4 (stereo not given in full)	-72.1% (active)
C/C=C/CC(C)C(O)[C@H](NC(=O)[C@@H]1CCCN1C(=O)C(C)(C)NC(=O)CCCCCCCCC)C(=O)N[C@@](C)(CC)C(=O)N[C@@H](CCC(N)=O)C(=O)N[C@H](CCC(N)=O)C(=O)NC(C)(C)C(=O)NC(C)(C)C(=O)N[C@@H](CCC(N)=O)C(=O)N[C@H](CC(C)C)C(=O)N[C@H](CO)CC(C)C (stereo not given in full)	-10.4% (active) and 50.9% (inactive)
CC1=C[C@H]2O[C@@H]3C[C@H]4OC(=O)/C=C\C=C\[C@H]([C@@H](C)O)OCC/C(C)=C/C(=O)OC[C@@]2(CC1)[C@]4(C)[C@]31CO1	-62.3% (active)
CC1=C(CN(O)C(N)=O)C2=C(C)C3(CC3)[C@@](C)(O)C(=O)C2=C1	-35.9% (active)
CC1=C2C(=C[C@@](C)(COC(=O)c3ccc(S(=O)(=O)F)cc3)[C@@H]2OC(=O)c2ccc(S(=O)(=O)F)cc2)C(=O)[C@](C)(O)C12CC2	-78.1% (active)
CN(CCF)/N=N/c1nc[nH]c1C(N)=O	39.1% (inactive)
C/C=C/CC(C)C(O)[C@H](NC(=O)[C@@H]1CCCN1C(=O)C(C)(C)NC(=O)CCCCCCCCC)C(=O)NC(C)(C)C(=O)N[C@@H](CCC(N)=O)C(=O)N[C@H](CCC(N)=O)C(=O)NC(C)(C)C(=O)NC(C)(C)C(=O)N[C@@H](CCC(N)=O)C(=O)N[C@H](CC(C)C)C(=O)N[C@H](CO)CC(C)C (stereo not given in full)	-82.7% (active) and -41.1% (active)
O=C(CCCc1ccc(N(CCCl)CCCl)cc1)OCc1ccccc1	98% (inactive)
CC(C)=CCc1c2c(c(O)c3c1O[C@]14C(=C[C@@H]5C[C@H]1C(C)(C)O[C@@]4(C/C=C(/C)C(=O)O)C5=O)C3=O)C=CC(C)(C)O2	-79.8% (active)
CC(=O)O[C@@H]1C[C@H]2O[C@@H]3C=C(C)CC[C@]3(C)[C@]1(C)[C@]21CO1	-61.3% (active)
CC1=C2C(=C[C@@](C)(C=O)[C@@H]2O)C(=O)[C@](C)(O)C12CC2	-28.2% (active)
CC1=C2C(=O)[C@](C)(CO)C=C2C(=O)[C@](C)(O)C12CC2	-12.1% (active)
C/C=C/CC(C)C(O)[C@H](NC(=O)[C@@H]1CCCN1C(=O)C(C)(C)NC(=O)CCCCCCC)C(=O)N[C@@](C)(CC)C(=O)N[C@@H](CCC(N)=O)C(=O)N[C@H](CCC(N)=O)C(=O)NC(C)(C)C(=O)NC(C)(C)C(=O)N[C@@H](CCC(N)=O)C(=O)N[C@H](CC(C)C)C(=O)N[C@H](CO)CC(C)C (stereo not given in full)	118% (inactive) and -46.4% (active)
C/C=C\C(=O)O[C@@H]1CC2O[C@@H]3C=C(C)C(=O)C[C@]3(C)[C@]1(C)[C@]21CO1	-55.3% (active)
CC1=C[C@H]2O[C@@H]3C[C@H]4OC(=O)/C=C\C=C\[C@H]([C@@H](C)O)OCC[C@@H](C)[C@H](O)C(=O)OC[C@@]2(CC1)[C@]4(C)[C@]31CO1	-57.8% (active)
COc1cc(C)c(-c2ccc(OC)c(=O)cc2C)c(OC)c1OC	-29.2% (active) and 94.5% (inactive)
COc1cccc2c1cc([N+](=O)[O-])c1c(C(=O)O)cc3c(c12)OCO3	18.1% (inactive)
CC(C)(O)/C=C/C(=O)[C@](C)(O)[C@H]1[C@H](O)C[C@@]2(C)[C@H]3CC=C4[C@@H](C[C@H](O)C(=O)C4(C)C)[C@]3(C)C(=O)C[C@]12C	34.3% (inactive)
